# Results taken from ChEMBL document CHEMBL3433997, “St. Jude Leishmania screening dataset” (2016).
# Values joined by “and” are separate entries in the source; they are usually repeats but may differ in a detail not shown here. Identical values can stand only once.
# Legend:
# Format in all cases: functional
# [1] = molecular target: Solute carrier family 2, facilitated glucose transporter member 1 (Homo sapiens) (UniProt P11166); test: ST_JUDE_LEISH: Cytotoxicity at 2uM final concentration against transgenic Leishmania Mexicana promastigotes LmGLUT1 that are glucose transport deficient and complemented with the human glucose transporter GLUT1. Activity is measured by DNA content using SYBR green in vitro
# Solute carrier family 2, facilitated glucose transporter member 1 (Homo sapiens), sequence (P11166 whole entry): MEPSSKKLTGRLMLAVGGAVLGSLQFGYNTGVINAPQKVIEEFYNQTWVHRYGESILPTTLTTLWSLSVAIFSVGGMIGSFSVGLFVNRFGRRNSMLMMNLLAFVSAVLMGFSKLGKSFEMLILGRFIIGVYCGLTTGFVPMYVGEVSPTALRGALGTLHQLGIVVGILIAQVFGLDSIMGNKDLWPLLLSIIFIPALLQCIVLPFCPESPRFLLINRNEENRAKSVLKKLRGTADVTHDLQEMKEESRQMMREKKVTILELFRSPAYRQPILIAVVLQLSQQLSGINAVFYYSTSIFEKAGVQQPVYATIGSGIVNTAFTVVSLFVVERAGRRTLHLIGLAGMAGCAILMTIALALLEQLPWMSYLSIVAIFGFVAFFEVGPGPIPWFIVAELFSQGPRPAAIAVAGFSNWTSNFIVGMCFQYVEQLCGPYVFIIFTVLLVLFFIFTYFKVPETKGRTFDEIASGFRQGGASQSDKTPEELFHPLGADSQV
# [2] = molecular target: Hexose transporter 1 (Plasmodium falciparum) (UniProt O97467); test: ST_JUDE_LEISH: Cytotoxicity at 2uM final concentration against transgenic Leishmania Mexicana promastigotes LmPfHT that are glucose transport deficient and complemented with the Plasmodium falciparum hexose transporter. Activity is measured by DNA content using SYBR green in vitro
# [3] = molecular target: Glucose transporter (Leishmania mexicana) (UniProt O61059); test: ST_JUDE_LEISH: Cytotoxicity at 2uM final concentration against transgenic Leishmania Mexicana promastigotes LmGT2 that are glucose transport deficient and complemented with the L. Mexicana glucose transporter 2. Activity is measured by DNA content using SYBR green in vitro
SMILES,inhibition [1],inhibition [2],inhibition [3]
CCN(CC)CCCC(C)Nc1ccnc2cc(C#N)ccc12 (stereo not drawn),-0.82%,-2.04%,-3.31%
COc1ccc(CC2(c3ccc(F)cc3)N=C(N)N(CCCc3ccc(F)c(F)c3)C2=O)cc1 (stereo not drawn),2.06%,5.53%,3.88%
CC(C)C[C@H](NC(=O)c1cc2ccccc2s1)C(=O)N[C@H]1CCN(Cc2ccc(I)c(OC3CCN(C)C3)c2)C1 (stereo partly drawn),-1.02%,1.35%,-2.35%
O=C(CCOc1ccccc1)NCC1CCCO1 (stereo not drawn),1.87%,-0.04%,1.06%
N#Cc1cccc(-c2cccc(C(=O)NC3CCC(CCN4CCc5ccc(C#N)cc5CC4)CC3)c2)c1 (stereo not drawn),10.8%,8.62%,11.2%
O=[N+]([O-])c1ccc(N/C(=N\c2ccccc2Br)NCCOc2ccccc2)c(O)c1,0.7%,-0.42%,-2.35%
Cc1cccc(Cn2ccc3c4c(N)nc(N)nc4ccc32)c1,80.8%,81.5%,81.5%
CCCCN1CCN(CC(O)CNC(=O)Nc2ccc(Cl)cc2)CC1 (stereo not drawn),2.88%,3.59%,1.81%
CCCN(C(=O)c1ccccc1C)c1nnc(-c2cccc(C)c2)s1,-3.02%,-1.93%,-2.31%
O=C(Nc1ccc(Cl)cc1)Nc1cccc(CCNCc2ccccc2)c1,0.95%,0.57%,1.38%
Cc1cc(-c2cccc(CNC3CCN(C)CC3)c2)ccc1S(=O)(=O)NC1CCC1,2.28%,1.62%,0.45%
Cc1ccc(C(=O)Nc2cccc([N+](=O)[O-])c2)cc1S(=O)(=O)N1CC(C)CC(C)C1 (stereo not drawn),6.34%,5.86%,0.08%
CC(C)Cc1cn(-c2nc(-c3nc4ccccc4[nH]3)cs2)c2cc(Cl)ccc12,6.36%,6.84%,7.38%
NC1=NC(c2ccccc2)N(c2ccc(Cl)c(Cl)c2)C(N)=N1 (stereo not drawn),9.2%,7.89%,9.84%
CCNc1nc(OCC(F)(F)F)nc(N(c2ccccc2)c2ccccc2)n1,0.4%,1.48%,1.04%
Cc1[nH]c(C)c(-c2ccc(Oc3ccc(OC(F)(F)F)cc3)cc2)c(=O)c1Br,-1.24% and 1.98%,-1.18% and 1.4%,-2.31% and 2.01%
CCc1ccc(C(=O)NC(=O)c2ccccc2O)cc1,3.44%,3.45%,3.61%
COc1nc(NCC(C)C)nc(Oc2ccc(=O)n(Cc3ccccc3)n2)n1,1.73%,1.88%,3.48%

SMILES,inhibition [1],inhibition [2],inhibition [3]
CC(CCc1ccccc1)NCC(O)c1ccc2c(c1)S(=O)(=O)c1ccccc1N2 (stereo not drawn),1.67%,1.25%,2.14%
Nc1nc(Nc2cccc(O)c2)nc2ccccc12,6.67%,9.29%,1.22%
Cc1nnsc1C(=O)Nc1ccc(-c2cccc(-c3nc4cccc(C)c4[nH]3)c2)cc1,3.57%,2.94%,5.18%
CC(C)c1ncc(-c2ccncc2)c(C2CCC(CNC(=O)c3cccnc3)CC2)n1 (stereo not drawn),3.2%,1.25%,1.81%
COc1ccc(-n2cc(CNCCCn3ccnc3)c(-c3cccc(F)c3)n2)cc1,1.74%,2.48%,-5.03%
CS(=O)(=O)Nc1cccc(-c2cnc3[nH]cc(-c4cccc(CN)c4)c3c2)c1,4.77%,3.29%,3.74%
Cc1noc(C)c1-c1ccc2c(Nc3ccc(Cl)cc3)c(C(N)=O)cnc2c1,24.3%,29.3%,12.9%
CC(CN1CCN(C)CC1)C(=O)Nc1cccc(-c2ccc(-c3nc4ccccc4[nH]3)cc2)c1 (stereo not drawn),0.63%,1.17%,-1.58%
CCOC(=O)c1ccc(NC(=O)Nc2ccc(-c3cccc(-c4nc5cc(F)ccc5[nH]4)c3)cc2)cc1,2.36%,2.86%,1.54%
Cc1cc(OCc2ccccc2)c(OCc2ccccc2)cc1C(O)CN(C)Cc1ccccc1 (stereo not drawn),0.44%,1.08%,-0.1%
CN1CCN(C(=O)CN2CCC3(CCC2=O)NC(=O)c2ccccc2O3)CC1 (stereo not drawn),3.76%,5.1%,3.13%
Cc1cccc2nc(-c3cccc(-c4cccc(NC(=O)C(C)CN(C)C)c4)c3)[nH]c12 (stereo not drawn),1.51%,1.39%,2.3%
CCN(CCN(C)C)Cc1ccc(-c2ccc(NS(=O)(=O)c3cccc4cccnc34)cc2)cc1,14%,11.3%,6.11%
CCC1=C(CC2NCCc3cc(OC)c(OC)cc32)CC2c3cc(OC)c(OC)cc3CCN2C1 (stereo not drawn),87.8%,92.4%,89.6%
Cc1ccc(CNC(=O)[C@H](Cc2ccccc2)Nc2cc(C)nc(Nc3ccccc3)n2)cc1,7.2%,6.84%,4.59%
Cc1ccoc1C(=O)Nc1cccc(-c2cccc(-c3nc4cccc(C)c4[nH]3)c2)c1,7.85%,5.09%,4.05%
Cc1cnc(N2CCN(CC3CCN(C)CC3)CC2)nc1Oc1ccc(-n2ccnc2)cc1,4.68%,3.96%,2.78%
COc1cc2nc(N3CCC(CNC(=O)c4ccc(-c5ccc(C(=O)N(C)C)cc5)c(OCCO)c4)CC3)nc(N)c2cc1OC,2.82%,3.22%,2.26%
